In all, about 320,000 compounds went through this assay and about 2,100 (0.66%) were called active. Not shown: some 53% with an inconclusive outcome. The sample holds actives, similar compounds and a random draw of the others, so the mix is not that of the screen. Calls follow the shape of the dose curve; as a rule, active = well fitted inhibition curve with a large enough effect in the signal ratio, with a control signal flat (not every such curve was filed as active); inconclusive = small, poorly fitted or top-dose-only effect, or effect the other way, or a change in a side signal; inactive = flat fitted curve, though single readings scatter; the % refers to the signal ratio.
Potency is read from the fitted curve at half-maximal effect.

A short description of this assay: qHTS Assay for Lipid Storage Modulators in Drosophila S3 Cells.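 As to cell number change: cells counted by Cell Tracker Red CMTPX staining in the red channel.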 As to lipid storage change, negative = inhibition: % is scaled to controls: 0 for no effect and ±100 for the full control effect. The note with it: BODIPY lipid droplet fluorescence, 18-24 h, cells fed with added oleic acid; cell number change: measured here: cell count max response; series mostly up to 46.1 µM; lipid storage change, negative = inhibition: at the top concentration. An excerpt:
NIH Molecular Libraries Probe Production Centers Network [MLPCN] NIH Chemical Genomics Center [NCGC] MLPCN Grant: 1 R03 MH085686-01 Assay Submitter (PI): Beller, Mathias; Max-Planck-Institut fur Biophysikalische Chemie NCGC Assay Overview: Storing lipids as a reservoir for energy or the anabolism of elementary metabolites is a common feature of probably all cells and is conserved from bacteria to humans. The universal cellular lipid storage organelle is the so-called lipid storage droplet (LD). Although ubiquitous, LDs share a simple structure composed of a hydrophobic core that harbors the storage lipids, which is shielded by a droplet-specific phospholipid monolayer to which proteins are attached. The current model of LD biogenesis involves an incorporation of the lipid core into the membrane leaflets of the endoplasmic reticulum (ER) followed by a subsequent budding-like maturation of a LD, which ultimately pinches off. Once released, LD volume can increase by localized lipogenesis or fusion of existing droplet. Storage lipids are re-mobilized enzymatically by lipase activity. Lipase regulation in the adipocyte is heavily studied and involves multiple components including catecholamine signaling, the LD-associated proteins Perilipin and comparative gene identification (CGI-58) and at least two lipases named hormone sensitive lipase (HSL) and adipocyte triglyceride lipase (ATGL). LD regulation outside of the adipocyte is poorly understood and only few components are known. However, there is an urgent need to learn more about ectopic fat depots as mislocalized storage of lipids, for example in the liver or muscle, is an eminent health problem associated with insulin resistance or the metabolic syndrome. We developed a laser-scanning cytometer assay to enable 1,536-well screening and combined the results of the small molecules screen with an RNAi database based on lipid storage.
Triacsin C (Sigma-Aldrich T-4540), an inhibitor of long-chain fatty acyl CoA synthetase that blocks synthesis of triglycerides, was used as a positive control for lipid under-storage. A total of 23 nL of compound solution of different concentrations were transferred to the assay plates using a Kalypsys pin tool equipped with a 1,536-pin array containing 10-nL slotted pins (FP1S10, 0.457-mm diameter, 50.8 mm long; V&P Scientific). One microliter of oleic acid (400 uM) was added, and the plate was lidded with stainless steel rubber gasket lined lids containing pinholes. […] Fluorescence was detected by excitation of the fluorophores with a 488-nm laser on an Acumen Explorer (TTP Lab Tech). The total intensity in channel 2 (500-530 nm) reflected lipid droplet accumulation. Cells were detected using channel 3 (575-640 nm) with 5-um width and 100-um depth filters. The ratio of the number of objects in PMT channel 2 over the number of objects in PMT channel 3 was also calculated. Percent activity was computed relative to an internal control (100% inhibited lipid droplet deposition due to the presence of 20 uM Triacsin C), which was added to 32 wells/plate.
On the technique in general: Quantitative high-throughput screening tests each substance at several concentrations.
Regarding `COc1cc(OC)cc(C(=O)NCc2ccc3[nH]c(C)cc3c2)c1`, the “lipid storage change, negative = inhibition” value is -15.4% (inactive) and the cell number change was -3.37%. For `CC(C)(C)OC(=O)[C@H](Cc1ccccc1)NC(=O)c1[nH]cnc1C(=O)Nc1ccc(Cl)cc1`, the “lipid storage change, negative = inhibition” value was -47.5% (inactive) and the cell number change is -19.3%. For `CC1CCCC(C)N1C(=O)Cn1cc(C#N)c2ccccc21` (centres undefined) the same measures were 19.1% (inactive) and 9.53%.

Turning to `Cc1c(N=Cc2cccnc2)c(=O)n(-c2ccccc2)n1C`, the “lipid storage change, negative = inhibition” value was 1.15% (inactive) and the cell number change is 7.08%.

For `Cc1cc(C(=O)N2CCCC(C(=O)c3ccc4ccccc4c3)C2)nn1C` (centres undefined), the “lipid storage change, negative = inhibition” value was 1.31% (inactive) and the cell number change is 11.4%. In the case of `Cc1cc(Nc2ccc(Br)cc2)nc(-c2ccccc2O)n1`, the Potency was 1.16 µM (active) and the cell number change is 5.51%. On to `CCOc1ccc(-n2ccnc(SCC(=O)NCCc3ccccc3)c2=O)cc1`, for which the “lipid storage change, negative = inhibition” value was 22.2% (inactive) and the cell number change came out at -8.43%.

As to `O=C(Nc1ccc(Cl)cc1)Nc1ccon1`, the outcome was inactive and the cell number change was 28.2%. With `COc1cc(S(=O)(=O)N(Cc2cccnc2)Cc2cccc(OC)c2OC)ccc1-n1cnnn1`, the “lipid storage change, negative = inhibition” value is -2.65% (inactive) and the cell number change turned out to be -1.62%.

Turning to `COc1nc(N2CCCC2)nc(-n2nnc(C(C)=O)c2C)n1`, the compound was called inactive and the cell number change is 9.7%. Consider `COc1ccc(C(C[N+](=O)[O-])n2nc(C)cc2C)cc1` (centres undefined), for which the Potency was 5.17 µM (active) and the cell number change is -16.7%. With `Cc1nc2ccccn2c1C(=O)NNC(=O)Nc1ccccc1`, the “lipid storage change, negative = inhibition” value was -3.05% (inactive).

For `CCc1cc(=O)oc2cc(C)cc(OCC(=O)NCCCn3ccnc3)c12`, the compound was called inactive and the cell number change was found to be 8.87%. As for `O=c1c2cc(Br)ccc2[nH]c(=S)n1Cc1ccccc1`, the “lipid storage change, negative = inhibition” value was 48.1% (inactive). Consider `CNC(=S)Nc1ccccc1-c1ccccc1`, for which the “lipid storage change, negative = inhibition” value was -7.51% (inactive) and the cell number change is 1.9%. On to `O=C(COC(=O)CC1CCCC1)Nc1ccc(Cl)cn1`, for which the compound was called inactive and the cell number change turned out to be 2.11%. As to `O=C(CN1C(=O)NC2(CCc3ccccc32)C1=O)c1ccc(Br)s1` (centres undefined), the Potency is 4.11 µM (active) and the cell number change was 10.8%.

As for `Cn1c(SCC(=O)NCc2ccco2)nnc1-c1ccccc1`, the “lipid storage change, negative = inhibition” value is -2.43% (inactive) and the cell number change was -3.55%. As for `COCC(C)NC(=O)CCc1nnc(C2(c3ccc(Cl)cc3)CCC2)o1` (centres undefined), the “lipid storage change, negative = inhibition” value was -11.8% (inactive) and the cell number change is 7.22%. The corresponding values for `Cc1cc(C(=O)Nc2ccccc2C(=O)O)ccc1NC(=O)COc1cccc([N+](=O)[O-])c1` are 12.2% (inactive) and 6.05%.

Turning to `COc1ccc(OCC(=O)OCC(=O)NC2CCCCC2C)cc1` (centres undefined), the “lipid storage change, negative = inhibition” value is -7.59% (inactive) and the cell number change was 5.06%.

As to `COc1ccc(/C=C2\Cc3ccccc3C2=O)cc1OC`, the “lipid storage change, negative = inhibition” value is 0.0747% (inactive) and the cell number change is -17.4%.

For the compound `CCOc1ccc(/C=N/n2c(SC)nnc(C(C)(C)C)c2=O)cc1`, the “lipid storage change, negative = inhibition” value is 3.3% (inactive) and the cell number change was -13.9%. For `O=S(=O)(Nc1ccc(-n2cnnn2)cc1)c1ccc(Cl)cc1` the same measures were 0.143% (inactive) and -6.89%. For the compound `COC(=O)c1cc(C)sc1NC(=O)CC1Nc2ccccc2NC1=O` (centres undefined), the Potency is 16.4 µM (active) and the cell number change was -20.6%.

As to `CCOC(=O)C1=C(COC(=O)/C=C/c2cccc(OC)c2OC)NC(=O)NC1C` (centres undefined), the outcome was inactive. On to `O=C(Nc1c(Cl)ccc2nsnc12)c1ccc([N+](=O)[O-])o1`, for which the call was inactive and the cell number change is 11.1%. Regarding `COc1cc2[nH]c(=O)n(Cc3ccc(C(=O)NC4CCCC4)cc3)c(=O)c2cc1OC`, the compound was called inactive. For the compound `CSc1cccc(NC(=O)CCCn2c(=O)c3cccn3c3cccnc32)c1`, the Potency was 18.4 µM (active) and the cell number change was -18.8%.

Consider `Cc1ccc(-c2csc(NC(=O)C3=COCCO3)n2)cc1`, for which the “lipid storage change, negative = inhibition” value was 12.5% (inactive) and the cell number change was -0.453%.

With `CCOC(=O)CSc1nc(C)cc(C)n1`, the Potency is 23.1 µM (active) and the cell number change is 4.86%. As for `Cc1c(C(=O)NC(C)C)c(-c2ccccc2)nn1-c1ccccc1`, the “lipid storage change, negative = inhibition” value was 6.49% (inactive) and the cell number change is -7.38%.

Regarding `CN1CCN(C2=NC(=O)/C(=C/c3ccccc3OS(=O)(=O)c3ccccc3)S2)CC1`, the “lipid storage change, negative = inhibition” value is -11.1% (inactive) and the cell number change was 6.94%.

For the compound `CS(=O)(=O)N(CC(=O)NCC1CCCO1)c1cccc(Cl)c1` (centres undefined), the call was inactive.

Consider `CCCNC(=O)c1cn(CC)c2cc(N3CCN(C(=O)c4ccco4)CC3)c(F)cc2c1=O`, for which the Potency is 16.4 µM (active) and the cell number change was -23.8%. For the compound `COC(=O)c1c(C)[nH]c(C(=O)CN2C(=O)NC3(CCOc4ccccc43)C2=O)c1C` (centres undefined), the “lipid storage change, negative = inhibition” value is 20.8% (inactive) and the cell number change was -21.7%.

As to `O=S(=O)(c1cccc2nsnc12)N1CCN(C/C=C/c2ccccc2)CC1`, the “lipid storage change, negative = inhibition” value is 24.3% (inactive) and the cell number change amounted to 7.87%. In the case of `COc1ccccc1NC(=S)NC1CCCCC1`, the “lipid storage change, negative = inhibition” value is -1.18% (inactive) and the cell number change was 22.1%. Consider `C=CCN1C(=O)C2(OCCCO2)c2ccccc21`, for which the “lipid storage change, negative = inhibition” value was -18.8% (inactive) and the cell number change is 7.72%. On to `CCOCCCNC(=O)c1cc2c(=O)n3cccc(C)c3nc2s1`, for which the “lipid storage change, negative = inhibition” value was 15.3% (inactive) and the cell number change is 22%. `COCCCNC(=O)c1cccs1`: the result was inactive and the cell number change came to 12.5%. Turning to `Cc1ccc(S(=O)(=O)N(C)/N=C/c2ccc(N(C)C)cc2)cc1`, the “lipid storage change, negative = inhibition” value is 7.16% (inactive) and the cell number change came to 12.7%. Consider `CCOC(=O)c1ccccc1NC(=S)N1CCC(C)CC1`, for which the “lipid storage change, negative = inhibition” value is 29.6% (inactive) and the cell number change was -4.08%. The corresponding values for `CN1CCN(NC(=S)Nc2ccccc2)CC1` are -1.16% (inactive) and 5.3%. As to `COc1ccc(S(=O)(=O)N(CC(=O)NCCC(C)C)c2ccccc2)cc1OC`, the “lipid storage change, negative = inhibition” value is -27.8% (inactive) and the cell number change stood at -21.6%. For `Cc1nn(Cc2ccccc2Cl)c(C)c1NC(=O)CCCn1nc(C)c([N+](=O)[O-])c1C`, the “lipid storage change, negative = inhibition” value is 8.88% (inactive) and the cell number change is -4.35%. On to `COc1ccc(C(NC(=O)CNC(C)=O)C(=O)Nc2ccc3c(c2)OCCO3)cc1` (centres undefined), for which the “lipid storage change, negative = inhibition” value is -2.63% (inactive) and the cell number change is 8.96%.
